HTT aggregate: reduces HttQ103-GFP aggregates in PC12 cells | PC12 HttQ103-GFP aggregates, Acumen cytometry, 40 h | Potency, µM (series often up to 46.1 µM), actives largely listed as inhibitors | actives 1.1% (n = 220,000); further: nearly all actives have a fitted effect of over 60% in size
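Steps: seed 1500 PC12 HTTQ103-GFP cells/well; add tebufenozide, 100 nM final; add compound titration; add ATPLite reagent; quantify GFP aggregates by laser scanning cytometry.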
NPSR antag: antagonists of human neuropeptide S receptor cAMP signaling. Q6W5P4. AID 1461. actives 1% (n = 220,000). Potency, µM (series often up to 38.3 µM), hits mostly inhibitors. CHO-NPSR cells, cAMP TR-FRET, antagonist mode; further: nearly all actives have a fitted effect of over 50% in size
Target sequence (Q6W5P4 whole entry, looked up): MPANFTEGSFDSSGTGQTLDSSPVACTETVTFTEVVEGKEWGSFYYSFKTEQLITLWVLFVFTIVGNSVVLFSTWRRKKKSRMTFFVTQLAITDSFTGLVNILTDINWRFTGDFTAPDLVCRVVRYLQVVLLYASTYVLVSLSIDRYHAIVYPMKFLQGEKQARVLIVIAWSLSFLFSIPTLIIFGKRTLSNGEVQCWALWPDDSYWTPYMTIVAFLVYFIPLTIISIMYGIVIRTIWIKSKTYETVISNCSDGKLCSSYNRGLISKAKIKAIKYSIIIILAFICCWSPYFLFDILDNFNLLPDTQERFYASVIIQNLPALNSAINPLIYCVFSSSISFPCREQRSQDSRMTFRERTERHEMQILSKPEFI
Lamin A splicing: LMNA splicing modulation. HeLa LMNA splicing GFP/RFP minigene ratio, 48 h. Potency, µM (top dose mostly 46.1 µM), usual class: inhibitors. actives 0.01% (n = 200,000). AID 1487; active means well fitted inhibition curve with a large enough effect in the signal ratio, with a control signal flat, not every such curve was filed as active; inconclusive means small, poorly fitted or top-dose-only effect, or effect the other way, or a change in a side signal; the % refers to the signal ratio
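Read-out is the ratio of GFP to DsRed2 object intensity, acquired by 488 nm laser-scanning cytometry on HeLa lamin A-EGFP minigene reporter cells. Compound incubation 48 hrs at 37 °C in Opti-MEM with 2% FBS; DMSO 0.5% final.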
HTT ATP protect: cytoprotection in Huntington HTT-Q103 PC12 cell model; Potency, µM (doses to about 56.4 µM), actives largely listed as activators; AID 1471; PC12 HTT-Q103 induced, cytoprotection, ATP luminescence, 40 h; actives 0.14% (n = 230,000); further: nearly all actives have a fitted effect of over 45% in size
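Stable PC12 Q103-GFP cells in serum-supplemented, phenol red-free DMEM; induction by tebufenozide at 100 nM final; compound dose series; cell viability quantified luminescently from ATP.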
Epigenetic reg: epigenetic control regulation, reporter derepression; murine LDR cells, GFP reporter derepression, 30 h; Potency, µM (titrated, usually from 53.9 µM), actives largely listed as activators; actives 0.2% (n = 280,000); AID 1865; further: nearly all actives have a fitted effect of over 60% in size
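In this reporter-derepression format, murine cells bearing a silenced integrated CMV-GFP locus incubate with test compound (30 h, 37 C), then are washed and imaged; fluorescent objects of 20–120 um count as induced cells.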
A number is an active result; n = inactive; u = inconclusive; x = no result shown; ! = a repeat was not active; [ ] = dose if it differs, or a comment. Most compounds without a hit are left out; they make up all but 1.5% or so of the library. Unless noted, the call rests on the fitted dose curve; in most records, active means well fitted curve in the direction sought with a large enough effect; inconclusive means small, poorly fitted or top-dose-only effect, or another doubt; inactive means no such curve, though single readings can be large; an effect the other way counts as inactive or inconclusive.

SMILES	HTT aggregate	NPSR antag	Lamin A splicing	HTT ATP protect	Epigenetic reg
COc1cccc(NC(=O)Nc2ccc3nc(N4CCN(C)CC4)cc(C)c3c2)c1	x	x	u	x	n
CC1=CC2=NC(=O)/C(=C\c3cccn3CCOc3ccccc3C)C(=N)N2O1	u	10µM	x	n	n
C[N+](C)(N)Cc1nc(-c2ccc(Cl)cc2)no1	x	x	x	n[10 µM]	x
COCC(C)n1c(-c2ccc3c(c2)NC(=O)CO3)csc1=Nc1ccc(OC(F)F)cc1 (configuration not stated)	u	10µM	u	n	n
O=c1[nH]c(SCc2ccccc2Cl)nc2c1CCC2	n	n	n	n	n
O=C(Nc1nc2c(s1)CN(Cc1ccccc1)CC2)C1CCC1	n	n	x	n[10 µM]	n
COc1ccccc1NC(=O)N1CCN(Cc2nc3ccc(C)cc3o2)CC1	x	x	n	x	n
N#Cc1cccc(CS(=O)(=O)c2nc3ccccc3s2)c1	x	x	x	x	n
O=P(c1ccccc1)(c1ccccc1)c1nc(-c2ccccc2)oc1NCc1ccccc1	11µM	u	u	n	n
Cc1c(C(=O)Oc2ccc(Br)cc2)sc2ncn(Cc3ccccc3F)c(=O)c12	x	x	n	x	n
CCOc1ccc(NS(=O)(=O)c2cc3c(cc2Cl)NC(=O)CO3)cc1	x	x	n	x	n
COc1ccc(CNC(=O)c2ccccc2C(=O)O)cc1	n	n	n	x	n
COc1ccc(-n2c(-c3ccc(Br)cc3)c[n+]3c2SC(C)C3)cc1 (configuration not stated)	10µM	n	x	x	n
O=S(=O)(Cc1ccccc1)c1nnnn1-c1ccccc1	x	x	x	u	n
COc1ccc(-c2csc(NCc3ccco3)n2)cc1	n	n	u	n[10 µM]	n
C/C=C/c1ccc(OCC(=O)Nc2ccc(C(N)=O)cc2)c(OC)c1	n	n	u	n[10 µM]	n
CC1CC(C)CN(S(=O)(=O)c2ccc(C(=O)NCCCn3ccnc3)cc2)C1 (configuration not stated)	7.9µM	n	u	n	n
CCOCCCNC(=O)NC(CCC(C)C)c1c(-n2cccc2)sc2c1CCN(C)C2 (configuration not stated)	x	x	n	x	n
Cc1ccccc1NC(=S)NCc1ccccc1	u	n	n	5.62µM	n
Cc1nn(C(C)C(=O)c2cccc(Cl)c2)c(C)c1[N+](=O)[O-] (configuration not stated)	n	n	x	n[10 µM]	n
CCN(CC)c1ccc(/C=C(/C#N)c2nc3ccccc3[nH]2)c(OC(C)C)c1	u	u	u	n	12.6µM
O=S(=O)(Nc1cccc2ncccc12)c1cccs1	12.6µM	u	u	n[10 µM]	u
O=S(=O)(Nc1ncccn1)c1ccc(NS(=O)(=O)c2cc(Cl)ccc2Cl)cc1	n	n	x	n	n
CCC1OC(=O)C[C@H](O)C(C)[C@@H](O[C@@H]2OC(C)C(O)C(N(C)C)C2O)C(CCN2CC(C)CC(C)C2)CC(C)C(=O)/C=C/C(C)=C\[C@@H]1COC1OC(C)C(O)C(OC)C1OC (some centres not stated)	n	x	u	n	n
O=c1cc(-c2ccc(F)cc2)nc(SCc2nc(-c3ccc(Cl)cc3)no2)[nH]1	x	x	u	x	n
SMILES	HTT aggregate	NPSR antag	Lamin A splicing	HTT ATP protect	Epigenetic reg
CCOc1ccccc1N1CCN(Cc2cccc(OC)c2O)CC1	n	n	n	n	n
Oc1ccc(/C=N/Nc2ncc(Br)cn2)c(O)c1	12.6µM	n	u	n[10 µM]	n
Cc1ccc(OCC(=O)Nc2ccc3nc(SCC(N)=O)sc3c2)cc1	x	x	n	x	n
O=C(O)CSc1cccc2cccnc12	n	n	n	n	17.8µM
Cc1c(Nc2cc(Cl)c3nonc3c2[N+](=O)[O-])c(=O)n(-c2ccccc2)n1C	u	6.31µM	x	n	n
COCCn1c(CN2CCN(c3cccc(Cl)c3)CC2)nc2c1c(=O)n(C)c(=O)n2C	20µM	n	u	n	n
CCSc1ccc2cc(OC)ccc2[n+]1CC	8.9µM	n	x	n	n
COc1cc(C(=O)Oc2ccccc2/C=N/NC(=O)c2ccc(Cl)cc2Cl)cc(OC)c1OC	6.3µM	n	u	n[10 µM]	n
COc1cc(OC)cc([C@H](CNc2ncnc3c2ncn3[C@@H]2O[C@@H](CO)[C@H](O)[C@@H]2O)c2ccccc2C)c1	x	x	x	n[1.9 µM]	x
Cc1ccc(OCCN(C)C(=O)CC2C(=O)NCCN2CC(C)(C)C)cc1 (configuration not stated)	n[9.22 µM]	n	n	n[10 µM]	n
CCN(CC)c1ccc2cc(-c3nc(-c4ccc(Cl)cc4Cl)cs3)c(=O)oc2c1	x	x	u	x	2.82µM
O=c1cc(C(Cl)(Cl)Cl)oc2c1ccc1ccccc12	7.1µM	n	n	n	n
O=S(=O)(c1ccc(-n2cnnn2)cc1)N1CCN(c2cccc(C(F)(F)F)c2)CC1	x	x	x	x	n
COc1ccc(C2CC(C(F)(F)F)n3nc(C(=O)N(C)Cc4cn(C)nc4C)c(Cl)c3N2)cc1 (configuration not stated)	n	n	n	n	n
CNCC(=O)NC(CCCN=C(N)N)C(=O)NC(C(=O)NC(Cc1ccc(O)cc1)C(=O)NC(C(=O)NC(Cc1cnc[nH]1)C(=O)N1CCCC1C(=O)NC(C)C(=O)O)C(C)C)C(C)C (configuration not stated)	n	x	x	n	x
COCC(=O)O[C@]1(CCN(C)CCCc2nc3ccccc3[nH]2)CCc2cc(F)ccc2[C@@H]1C(C)C	7.94µM!	10µM	u	n	n
CN(C1CCCCC1)S(=O)(=O)c1ccc(NC(=O)C2CCCCC2)cc1	1.8µM	u	u	n[10 µM]	n
CCOc1ccc(S(=O)(=O)n2cnc3cc(C)c(C)cc32)cc1	11.2µM	n	u	n[10 µM]	n
C=C(C)COc1ccc(-c2nc(N)ncc2-c2ccc(OC)cc2)c(O)c1	u	u	u	n[10 µM]	u
CCOc1cc(CNC(=O)Cn2ncn3c(cc4cc(F)ccc43)c2=O)cc(OCC)c1OCC	x	x	x	x	n
O=C(CSc1c2c(nc3cc(Cl)ccc13)CCCC2)NCc1ccco1	x	u	u	13µM	n
Cc1cccnc1CN1CCN(C(=O)c2cc(COc3ccc4ncccc4c3)on2)CC1	6.3µM	n	x	n	n
O=[N+]([O-])c1ccccc1N=Nc1c(O)[nH]c2ccc(S(=O)(=O)O)cc12	x	x	x	n[10 µM]	x
CS(=O)(=O)Nc1ccccc1C(=O)Nc1ccccc1Cl	n	n	n	n[10 µM]	n
CCCOCc1cc(CN2CCN(c3ccccc3OC)CC2)c(O)c2ncccc12	x	x	x	x	3.55µM
CN(C)c1ccc(/C=C(\C#N)C(=O)Nc2nc3c(s2)CCN(Cc2ccccc2)C3)cc1	n[9.22 µM]	n	n	n	7.9µM
CN1CCN(C(=S)NC(=O)c2ccc(C(C)(C)C)cc2)CC1	n	n	n	n[10 µM]	n
CN1CCN(c2cc(-c3ccccc3Cl)ncn2)CC1	x	x	n	n	x
COc1cccc(CNC(=O)CN2C(=O)CCn3nc(-c4cn(C)c5ccccc45)cc32)c1OC	x	x	n	x	n
